Bioassay records (PubChem)
Only some compounds are listed: those with a hit (about 6.5% of all), similar ones and a draw of the others.
Spn PMK inh – S. pneumoniae PMK inhibition; AID 539; inhibition, % at 10 µM; actives 0.49% (n = 65,000); purified PMK, PK/LDH-coupled NADH absorbance 340 nm;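 active = top-ranked compounds by inhibition in the single 10 µM screen, taking a fixed number of the strongest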;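 also: 0% = full reaction with DMSO carrier and 100% = background rate without enzyme reaction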
Abs 340nm – compounds absorbing at 340 nm; 65,000 tested, under 10 active; compound absorbance at 340 nm, fold over control; fold change at 10 µM;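 active = at 10 µM dose, initial 340 nm absorbance at least 2 fold that of control wells; inactive = change under 2 fold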;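 also: initial absorbance extrapolated from kinetic A340 decline of NADH oxidation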
NADH enzymes – inhibitors of enzymes used to reach an NAD/NADH endpoint; IC50, µM (doses to about 10 µM), for the others: at the highest dose inhibition; coupled PK/LDH NADH assays, four targets; actives 0.02% (n = 65,000); AID 774;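 active = single-dose screening hits from any of four coupled enzyme assays that gave an IC50 when retested across doses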;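 also: the DPM-DC format reads NADH fluorescence rather than 340 nm absorbance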
Spn MK inh – S. pneumoniae mevalonate kinase inhibition | inhibition, % at 10 µM | purified MK, PK/LDH-coupled NADH absorbance 340 nm | actives 0.48% (n = 65,000);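 active = ranked among the strongest by inhibition in the single 10 µM screen, a fixed top-ranked set picked for dose follow-up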
Fluor 339 460 – intrinsic fluorescence of library compounds, ex339/em460 – biochemical, MLSMR library, data from DPM-DC assay, artefact control, profiling panel; actives 5.5% (n = 65,000); compound autofluorescence, ex339/em460 nm, NADH buffer; active compounds read high; 1 = no-compound wells, NADH background; AID 709; fluorescence fold increase at 10 µM;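 active = at 10 µM, mean starting fluorescence two-fold or more over control wells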;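 also: signal is the first read of a kinetic run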
Spn DPM-DC inh – inhibitors of Streptococcus pneumoniae diphosphomevalonate decarboxylase; calls only at 10 µM; AID 556; actives 0.49% (n = 65,000); purified DPM-DC, PK/LDH coupled NADH fluorescence;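 active = the 320 compounds with the highest percent inhibition in the single-dose primary screen, excluding strongly autofluorescent ones, cut at about 32% in these data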;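 also: kinetic rate of NADH fluorescence loss reporting ADP formed by the decarboxylase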
* = called active by the depositor; i = inactive; nt = not tested or not shown; + = active, no number; [ ] = another dose, or the depositor's remark.

SMILES	Spn PMK inh	Abs 340nm	NADH enzymes	Spn MK inh	Fluor 339 460	Spn DPM-DC inh
CCCCc1cc(=O)oc2cc(OCC(=O)N(CC)CC)c(Cl)cc12	16	1	5%	8	1.5	i
Cc1ccc(-c2nc3ccccc3n3nnnc23)cc1	7	1.1	8%	9	3.8*	nt
CSc1nnc2c3c4c(sc3nc(-n3nc(C)cc3C)n12)COC(C)(C)C4	0	1.1	2%	3	3*	i
COc1cc(S(=O)(=O)N2CCOCC2)ccc1NC(=O)COC(=O)c1ccccn1	12	1	3%	10	1	i
Cc1ccc(-c2nc3cc(C)ccc3o2)cc1	0	1.1	4%	1	0.87	i
COC(=O)c1c(NC(=O)c2ccoc2C)sc2c1CCC2	4	1.1	14%	5	2.4*	+
Cc1cc(N2CCN(c3ccccc3F)CC2)nc2cc(O)ccc12	7	1.1	5%	7	3.1*	i
NS(=O)(=O)c1ccc(NC(=O)COC(=O)CCNC(=O)NC23CC4CC(CC(C4)C2)C3)cc1	0	1	3%	9	1.1	i
CCNc1ccc(C(=O)OCC)cc1NC(=O)c1cccc(S(=O)(=O)N2CCOCC2)c1	8	1.1	4%	3	1	i
CCCCOC(=O)C(C)c1c(C)[nH]c(=S)[nH]c1=O (centres undefined)	0	1	3%	9	1.1	i
CCc1cccc(NC(=O)CS(=O)Cc2nc(-c3ccc(C)cc3)oc2C)c1 (centres undefined)	6	1	5%	5	1	i
Cc1ccc(N2CCN(c3cc(C)nc4c5c(C)cc(C)nc5nn34)CC2)cc1	8	0.97	10%	6	1.1	i
O=c1[nH]c2c(s1)C(c1ccco1)C1C3CCC(C3)C1S2 (centres undefined)	0	1	2%	10	1	i
COc1ccc(C(=O)NCCCn2ccnc2)cc1	0	1	3%	9	1.1	i
COc1ccc(C(=O)N2CCN(c3nc4cc(C)ccc4cc3C#N)CC2)c(OC)c1	6	1	2%	6	1.4	i
CCN1CCN(c2cc(C)c3cc(NC(=O)Cc4ccc(OC)c(OC)c4)ccc3n2)CC1	0	1.1	1%	2	2.1*	nt
CN(C)C(=O)N1CCC(C(=O)NCc2cccs2)CC1	22	1	22%	0	0.58	+
CCC(=O)Nc1ccc2oc(-c3cccc(C)c3)nc2c1	0	1.1	0%	0	2.3*	nt
Cc1cc(-n2c(=O)c(C#N)cc3c(=O)n4ccccc4nc32)no1	16	1.1	13%	9	3.8*	nt
O=C(COc1ccc(Cl)cc1)Nc1ccc2oc(-c3ccncc3)nc2c1	13	1	9%	4	4.8*	nt
Cc1cc(C)nc(-n2nc(C)c(C3(O)C(=O)Nc4ccccc43)c2N)n1 (centres undefined)	0	1.1	2%	6	1.1	i
CCOc1cccc(OCCOCCN2CCCC2)c1	5	1	6%	45*	1	i
N#Cc1c(-c2ccco2)cc(C2CC2)nc1N	12	1	12%	nt	2.3*	nt
OCCN(Cc1ccccc1)Cc1cccc(F)c1	0	1.1	15%	45*	1.2	i
CCOC(=O)c1c(NC(=O)c2ccco2)sc2c1CCCC2	10	1.1	9%	7	2.1*	nt
SMILES	Spn PMK inh	Abs 340nm	NADH enzymes	Spn MK inh	Fluor 339 460	Spn DPM-DC inh
c1ccc2c(c1)nc(N1CCOCC1)c1c3ccccc3[nH]c21	9	1.1	8%	7	3.6*	nt
COC(=O)C(CC(C)C)NC(=O)c1ccc(F)cc1 (centres undefined)	24	1	9%	4	1.1	i
O=C(CCn1c(=S)[nH]c2ccccc2c1=O)N1CCN(c2ccccn2)CC1	9	1	3%	1	1.1	i
CCOc1ccc(NC(=O)C2CSC(c3ccncc3)=N2)cc1 (centres undefined)	0	1	2%	3	1.1	i
c1ccc(N2CCN(c3nc(NCc4ccco4)c4ccccc4n3)CC2)cc1	0	1	1%	3	1.6	i
COc1cccc(C2/C(=C(\O)c3c(C)nc4c(C)cccn34)C(=O)C(=O)N2CCCN(C)C)c1 (centres undefined)	0	1.1	1%	3	1.1	i
Cc1ccc2c(c1)cc(CN(Cc1ccccc1)C(=O)N(C)C)c1nnnn12	14	0.99	7%	7	1	i
CCN(CC)c1ccc(-c2c(C#N)c(N)nc(OC)c2C#N)cc1	0	1.1	1%	4	2.5*	nt
COc1ccc2[nH]c(=O)c(CN(Cc3ccccc3)Cc3nnnn3CC3CCCO3)cc2c1 (centres undefined)	10	1.1	13%	12	2.3*	i
Cc1csc2nc(=O)c3ccccc3n12	11	1	11%	10	3.7*	nt
N#CCSc1nc2ccc(N3CCCCC3)cc2c(=O)n1Cc1ccccc1	4	1.1	5%	3	3*	i
CCCCCNc1c(C(=O)OCC)c(=O)[nH]c2ccccc12	5	1	4%	7	1.1	i
CSc1ccccc1NC(=O)c1cccnc1	0	1	5%	10	1.1	i
C=CCn1c(COc2ccccc2)nnc1SCC(=O)O	13	0.98	7%	7	1.1	i
CC(=O)NC12CC3CC(C)(C1)CC(NC(C)=O)(C3)C2	0	1	3%	10	1.1	i
CCc1c(C)c2ccc(OCC(=O)OC)cc2oc1=O	6	1	2%	8	2.9*	nt
Cc1cc(=O)oc2cc(OC(C)C(=O)O)c(Cl)cc12 (centres undefined)	19	1.1	25%	0	3.2*	+
CC1CN(C(=O)c2cc3c(=O)n4ccccc4nc3s2)CC(C)O1 (centres undefined)	18	1.1	9%	0	4.9*	nt
Cc1cc(=O)oc2cc(OCC(O)CN3CCN(c4ccccc4)CC3)ccc12 (centres undefined)	5	1.1	8%	0	3.4*	i
CCNc1nc(NC(C)C)nc(Nn2cnnc2)n1	3	1	1%	0	1.1	i
Clc1ccccc1OCCN1CCCCC1	11	1.1	17%	41*	1.1	i
Cc1ccc2nc3ccc(N4CCCC4)nn3c(=O)c2c1	16	1.1	5%	0	1.6	i
CCOC(=O)c1ccccc1NC(=O)c1ccc(Cl)c(S(=O)(=O)N2CCOCC2)c1	3	1.1	3%	7	1.1	i
CCOC(=O)Cc1c(C)nc(-c2ccccc2)[nH]c1=O	8	0.99	3%	2	1.1	i
O=C(O)c1cc(=O)c2c(OCC(O)COc3cccc4oc(C(=O)O)cc(=O)c34)cccc2o1	0	0.99	2%	7	1	i
COc1ccc(N2C(=O)CCC(C(C)=O)=C2C)cc1	0	1.1	0%	0	1.1	i
